From PubChem BioAssay come the findings set out here.

For part of these data: Measured potencies and affinities stand elsewhere. Calls of active or inactive are those of the source.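 The calls were made as follows: active = z-score of at least 1.8 in each of two replicates, scored against plate mean and spread of sample wells; inactive = the rest.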 Numbered stars: 1 amine (or outer) side, 2 acyl side, 3 side chain; on linkers, the order of the positions; unused ones are H or OH. Bridge positions count the residues as written; N and C are the ends. Square brackets hold non-standard residues; d marks the D form. Peptide text beside a SMILES is read from it. * marks the point of attachment. ξ: configuration not given here. ΔAla(Z-3-ureido) = NC(=O)N/C=C(\N)C(=O)O; X2 = NC1=NCCC(C(N[*:1])C(=O)[*:2])N1; ξβ3hOrn = NCCCC(N)CC(=O)*; Dap = NC[CH](N)C(=O)O

Assay [1] in a line: polyglutamine-triggered caspase-3 activation inhibitors, cell-based (AID 1583). Conditions: polyglutamine-induced caspase-3 activation, cell assay; stronger effect = higher value;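 tested at 10 µM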.
Assay [2] can be described thus: suppressors of polyQ aggregation in yeast, 75Q-TubU reporter (AID 1593). The settings on record: Yeast 75Q polyglutamine aggregation reporter.
Assay [3] is described as follows: rescue of polyQ-huntingtin neuronal dysfunction in worms, whole organism, C. elegans mechanosensory neurons, N-terminal huntingtin (AID 1599). The settings on record: touch response, stronger effect = higher value.
Assay [4] is described as follows: inhibitors of mitochondrial cytochrome c release, biochemical, purified mitochondria (AID 1603).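 Also: mouse liver mitochondria challenged with calcium chloride; signal normalized to the plate average as 100%.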 Conditions: stronger effect = lower value.
Assay [5] is described as follows: viability rescue of complex I mutant cybrids, primary screen, cell-based, galactose medium, ATP luminescence (AID 1645843).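 Also: positive z means more ATP and so rescue of galactose-driven cybrid death.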 Conditions: complex I mutant cybrid cells, 72 h, stronger effect = higher value.

As to `CCN(CCCc1ccccc1)CCCc1ccccc1` (tested in a mixture with another compound), the inhibition in assay [1] stood at 13.3%. Also, the score in assay [2] amounted to 1.17. In assay [3], this molecule displayed a rescue above control of -6.75. Moreover, the cytochrome c release ratio in assay [4] came out at 0.86.

Take `C[C@]12CCC3c4ccc(OC(=O)CCC(=O)O)cc4CCC3C1CCC2=O` (some centres not stated): the inhibition in assay [1] stood at 21.8%. Also, the score in assay [2] amounted to 1.66. This molecule gave a rescue above control in assay [3] of 8.92. Also, the cytochrome c release ratio in assay [4] is 0.83.

For the molecule `NC[C@@H]1O[C@H](OC2[C@@H](O)[C@H](O[C@@H]3[C@H](N)[C@@H](O)C[C@H](N)[C@H]3O[C@H]3O[C@H](CO)[C@@H](O)[C@H](O)[C@H]3N)O[C@@H]2CO)[C@H](N)[C@@H](O)[C@@H]1O` (some centres not stated), the inhibition in assay [1] was found to be 25.1%. Moreover, the score in assay [2] stood at 0.88. Also, the rescue above control in assay [3] was -2.53. For the same molecule, the cytochrome c release ratio in assay [4] stood at 1.33.

With `CC(CNC(=O)c1ccccc1)C(=O)OCC(=O)[C@@]12OC(C)(C)O[C@@H]1CC1C3CCC4=CC(=O)C=C[C@]4(C)[C@@]3(F)[C@@H](O)C[C@@]12C` (some centres not stated), the inhibition in assay [1] was -1.62%. In assay [2], the score amounted to 1.01. The same molecule gave a rescue above control in assay [3] of 13.9. Moreover, the cytochrome c release ratio in assay [4] came out at 0.92.

For the molecule `C[C@@H]1OC(Oc2c(-c3ccc(O)c(O)c3)oc3cc(O)cc(O)c3c2=O)[C@H](O)[C@H](O)[C@H]1O` (some centres not stated), the inhibition in assay [1] was -5.21%. In assay [2], the score turned out to be 1.19. In assay [3], this molecule returned a rescue above control of 16.2. The cytochrome c release ratio in assay [4] amounted to 0.64.

For the molecule `CC(C)CC1NC(=O)CNC1=O` (configuration not stated), the inhibition in assay [1] was 8.98%. Moreover, the score in assay [2] was 1.33. The molecule further returned a rescue above control in assay [3] of -6.28. Also, the cytochrome c release ratio in assay [4] came out at 1.01.

As for `CCC(=O)c1ccc2c(c1)N(CC(C)N(C)C)c1ccccc1S2` (configuration not stated), the inhibition in assay [1] was -29.2%. This molecule had a score in assay [2] of 1.17. Also, in assay [3], the rescue above control was found to be 1.64. Further, in assay [4], the cytochrome c release ratio stood at 1.13.

With `CC(=O)N[C@@H](Cc1c[nH]c2ccccc12)C(=O)O`, the inhibition in assay [1] is 20.8%. In addition, the score in assay [2] was determined as 1.18. For the same molecule, in assay [3], the rescue above control stood at 0.41. Further, in assay [4], the cytochrome c release ratio was 0.48.

Regarding `CC(=O)OCC(=O)[C@@]12OC(C)(C)O[C@@H]1C[C@H]1C3C[C@H](F)C4=CC(=O)C=CC4(C)[C@@]3(F)[C@@H](O)C[C@@]12C` (some centres not stated), in assay [1], the inhibition is -2.33%. Further, in assay [2], the score is 1.28. The same molecule came in with a rescue above control in assay [3] of 14.3. In addition, in assay [4], the cytochrome c release ratio came out at 0.88.

Consider `COC(=O)C(C)C[N+](C)(C)C` (configuration not stated), for which, in assay [1], the inhibition is -13.8%. In addition, the score in assay [2] was 1.1. Also, the rescue above control in assay [3] is -5.92. Besides, the cytochrome c release ratio in assay [4] is 1.54.

Take `COC(=O)/C(=C1\OC(=O)C(c2ccccc2)C1=O)c1ccccc1` (configuration not stated): in assay [1], the inhibition was -4.2%. The molecule also registered a score in assay [2] of 0.04. In assay [3], this molecule displayed a rescue above control of 9.72. Also, the cytochrome c release ratio in assay [4] was 2.13.

Turning to `CC12CCC(CC1=O)C2(C)C` (configuration not stated), the inhibition in assay [1] turned out to be 15.1%. Moreover, the score in assay [2] was found to be 1.08. The same molecule gave a rescue above control in assay [3] of 1.05. Further, the cytochrome c release ratio in assay [4] was 1.24.

On to `CC1(C)O[C@@H]2CC3C4CCC5=CC(=O)CCC5(C)C4(F)C(O)CC3(C)[C@]2(C(=O)CCl)O1` (some centres not stated), for which, in assay [1], the inhibition was -34.5%. Further, the score in assay [2] came to 1.26. The same molecule came in with a rescue above control in assay [3] of -3.98. Besides, the cytochrome c release ratio in assay [4] is 1.36.

Regarding `O=C(Cc1cccs1)NC1C(=O)N2C(C(=O)[O-])=C(C[n+]3ccccc3)CSC12` (configuration not stated), the inhibition in assay [1] was 35.1%. In assay [2], the score was 1.38. Further, in assay [3], the rescue above control was -1.43. For the same molecule, the cytochrome c release ratio in assay [4] is 1.22.

Regarding `OCc1cc2c(cn1)[nH]c1ccccc12`, in assay [1], the inhibition was determined as 15.8%. This molecule gave a score in assay [2] of 0.82. In assay [3], this molecule gave a rescue above control of 10.8. In addition, the cytochrome c release ratio in assay [4] stood at 0.58.

As to `NCCCC(N)CC(=O)NCC1NC(=O)C(CO)NC(=O)C(N)CNC(=O)C(C2CCN=C(N)N2)NC(=O)/C(=C/NC(N)=O)NC1=O` (stereo not drawn) (H-[Dap]S[Dap](ξβ3hOrn)[ΔAla(Z-3-ureido)][X2]; lactam 1-C; configuration not given here), in assay [1], the inhibition turned out to be 21.4%. In assay [2], this molecule registered a score of 1.54. This molecule registered a rescue above control in assay [3] of 3.33. For the same molecule, the cytochrome c release ratio in assay [4] amounted to 2.07.

Take `c1ccc(-n2cc(-c3ccnc(NCc4cnc5ccccn45)n3)cn2)cc1`: the z-score in assay [5] is -1.09 (inactive).

For the molecule `CC(Oc1ccc2c(c1)OCO2)C(=O)N(Cc1nccn1C)C(C)C` (configuration not stated), in assay [5], the z-score is -0.22 (inactive).

As for `c1ccc(CC2CCN(C3CCSC3)CC2)cc1` (configuration not stated), the z-score in assay [5] is -0.3 (inactive).

In the case of `CCC(CO)n1cnc2sc3c(c2c1=O)CCCCC3` (configuration not stated), the z-score in assay [5] was 1.99 (inactive).

Take `CCCn1cnc(NC(=O)NC2CCN(Cc3ccccc3)CC2)n1`: the z-score in assay [5] was 0.58 (inactive).

In the case of `CC(C)Oc1ccc(Cl)cc1-c1nnc2ccccn12`, the z-score in assay [5] is -0.805 (inactive).

On to `Cc1ccccc1N1CCCN(C(=O)CCC(C)C)CC1`, for which the z-score in assay [5] is 3.28 (active).

For `CCCC(NC(=O)c1ccc[n+]([O-])c1)c1ccccc1` (configuration not stated), the z-score in assay [5] is -0.43 (inactive).

In the case of `O=C1NCCN(C(=O)c2ccc(F)c(F)c2)C1Cc1ccccc1` (configuration not stated), the z-score in assay [5] was -0.495 (inactive).

For `CCC1(CO)CCCN(c2ncc(C(F)(F)F)cc2Cl)C1` (configuration not stated), the z-score in assay [5] was 2.98 (active).

As to `CCC(CC)CN1CCC(NS(C)(=O)=O)CC1`, in assay [5], the z-score was -0.53 (inactive).

In the case of `CC(CCCC(C)(C)O)NC/C=C/c1ccc(F)cc1` (configuration not stated), the z-score in assay [5] is -0.51 (inactive).

On to `O=C(CC1CCCCCC1)N1CCC(n2cc(C3CC3)nn2)CC1`, for which the z-score in assay [5] is -0.455 (inactive).

`COc1ccc(CN[C@@H]2CS(=O)(=O)C[C@H]2O)cc1OCc1ccc(F)cc1`: the z-score in assay [5] is -0.735 (inactive).

`CC(C)c1nc(Cn2cnc3ccsc3c2=O)cs1`: the z-score in assay [5] was -0.55 (inactive).

For `CCCCc1cc(=O)[nH]c(-c2ccc(CN(C)CCOC)cc2)n1`, the z-score in assay [5] is -0.415 (inactive).

With `Cc1cccc2c(C(=O)N(C)C(C)C)cc(-c3cnc(-c4cccnc4)nc3)nc12`, in assay [5], the z-score was -0.13 (inactive).

For the molecule `O=C1NCCN(C(=O)c2cccc(-c3ccccc3)c2)C1Cc1ccccc1` (configuration not stated), the z-score in assay [5] was 2.37 (active).

On to `COc1ccc(-c2nc(N)nc(Nc3ccc(C)cc3)n2)cc1F`, for which the z-score in assay [5] is -0.745 (inactive).

As to `CC(=O)N1CCC(NCCOc2c(C)cccc2Cl)CC1`, the z-score in assay [5] was -0.35 (inactive).

For `CC(C)CN1CCC(CNCc2ccc(C#CC(C)(C)O)s2)CC1`, the z-score in assay [5] was -1.05 (inactive).

For `O=C1CN(c2ncnc3sccc23)CCN1Cc1ccc(F)cc1`, the z-score in assay [5] was 0.19 (inactive).

Consider `CC(C)Oc1ccc(Cl)cc1-c1nnc2ccc(Cl)cn12`, for which the z-score in assay [5] was 0.31 (inactive).

Usually inhibition stands for the relative decrease from the control value, in per cent.
